# Source: PubChem BioAssay
# TROY signal inh – blocks TROY-dependent signaling in reporter cells; Q293 LMP1-TROYcd NF-kB luciferase reporter, 4 h; inhibition, % at 10 µM; actives 0.98% (n = 360,000); AID 1347056;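 active = compounds whose plate-normalised and pattern-corrected inhibition of the luciferase reporter signal at the single screening dose is 50% or more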
# LGR2 antag – inhibitors of bursicon-induced Drosophila LGR2 receptor cAMP signaling; HEK293 LGR2, CRE-luciferase, bursicon-stimulated, 4 h; inhibition, % at 9.99 µM; actives 0.35% (n = 380,000);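 active = drop in luminescence signal, shown as inhibition above about 50% in the replicate tests, limit read from the data, passing the limit was not always enough; inconclusive = probably only some replicates passing the limit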;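 note: agonist challenge used bursicon conditioned medium at about half maximal strength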
# TWEAK-Fn14 inh – blocks TWEAK-Fn14 interaction in a reporter cell assay; actives 2% (n = 360,000); AID 1159606; TWEAK-stimulated Fn14 reporter cells, luciferase luminescence, 8 h; inhibition, % at 10 µM; in the data active = inhibition above about 50%
# LMP1 NFkB inh – inhibitors of Epstein-Barr LMP1-induced NF-kappaB reporter. inhibition, % at 12.5 µM. actives 0.69% (n = 350,000). AID 504558. LMP1-induced NF-kappaB luciferase reporter cells, luminescence; in the data active = inhibition above about 41%; inconclusive = no clear call, values can overlap the other calls
# aDG glyco act – increases alpha dystroglycan glycosylation; Pro5-aDG cells, alpha-DG glycosylation AlphaScreen (IIH6); 0% Pro5, 100% B10-LARGE cell signal; activation, % at 10 µM; actives 0.22% (n = 360,000);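 active = activation of at least 8% versus controls, or a plate z-score of at least 8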;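 note: Pro5 are CHO cells carrying HIG-tagged alpha-DG that lacks glycosylation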
# HSP90 inh – inhibitors of HSP90 luciferase refolding in rabbit reticulocyte lysate | inhibition, % at 5.6 µM | AID 1789 | actives 0.91% (n = 290,000) | luciferase refolding luminescence, 3 h;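 active = inhibition above the screen-wide mean plus 3 SD, computed separately per campaign, cut at about 16% in these data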;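 note: inhibitors lower the luminescence because luciferase stays unfolded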
# A number is an active result; . = inactive; ? = inconclusive; / = not tested or not shown. This is a sample that favours compounds with a hit; in the whole collection about 2.6% have one here.
SMILES,TROY signal inh,LGR2 antag,TWEAK-Fn14 inh,LMP1 NFkB inh,aDG glyco act,HSP90 inh
O=C(c1ccc(S(=O)(=O)N2CCC(c3nc4ccccc4s3)CC2)cc1)N1CCOCC1,.,.,.,.,.,/
Cc1nnc(SCC(=O)Nc2ccc(-c3nc4ccccc4s3)cc2)s1,55,/,77,.,.,.
CC(C)(C)OC(=O)NCc1ccc(CNC(=O)c2[nH]cnc2C(=O)NC2CCN(C(=O)OC(C)(C)C)CC2)cc1,.,/,57,.,.,/
CCCNC(=O)C[C@H]1CC[C@@H]2[C@@H](COc3ccc(NC(=O)c4ccc5c(c4)OCO5)cc3C(=O)N2C)O1,/,.,/,/,/,/
COc1ccc(C[C@H](N)C(=O)N[C@H]2[C@@H](O)[C@H](n3cnc4c(N(C)C)ncnc43)O[C@@H]2CO)cc1,.,.,93.3,.,.,/
CCNS(=O)(=O)c1ccc2nc(NC(=O)/C=C/c3cc(OC)c(OC)c(OC)c3)sc2c1,.,.,.,.,.,.
Cc1c(Cl)cccc1NC(=O)Nc1c(C)n(C)n(-c2ccccc2)c1=O,.,.,.,.,.,.
COc1ccc2c3c([nH]c2c1)[C@H](CO)N(C(=O)C1CCOCC1)CC31CCN(Cc2nccs2)CC1,/,.,/,/,/,/
O=C(N/N=C/c1ccc([N+](=O)[O-])s1)c1cccc(Br)c1,.,/,.,.,8.9,.
CCN1C/C(=C/c2cccc([N+](=O)[O-])c2)C(=O)/C(=C/c2cccc([N+](=O)[O-])c2)C1,.,84,95,97,.,.
COc1cccc(-c2cn(CC[C@H]3CC[C@H](NC(C)=O)[C@@H](CO)O3)nn2)c1,/,.,/,/,/,/
CC(=NNc1ccc2ccccc2n1)c1ccccn1,/,104,/,/,/,/
O=C(Nc1ccccc1O)c1ccc([N+](=O)[O-])cc1,.,.,110,.,.,.
CC(C)c1nnc(NC(=O)c2ccc(N3C(=O)CCC3=O)cc2)s1,.,.,.,86,.,.
O=Cc1nccc2ccccc12,.,.,.,.,.,/
C[C@H](CO)N1C[C@H](C)[C@@H](CN(C)Cc2ccc(-c3ccccc3)cc2)Oc2ccc(NS(=O)(=O)c3ccc(F)cc3)cc2CC1=O,/,.,/,/,/,/
CCOc1ccc(NS(=O)(=O)c2ccc(SC)cc2)cc1,/,/,81,.,.,.
COc1ccc2c3c([nH]c2c1)[C@H](CO)N(C(=O)c1ccc(F)cc1)CC31CN(S(=O)(=O)c2cccs2)C1,/,.,/,/,/,/
CCCNC(=O)N1CC2(CN(Cc3nccs3)C2)c2c([nH]c3cc(OC)ccc23)[C@@H]1CO,/,.,/,/,/,/
O=C(Nc1ccccc1)c1nc[nH]c1C(=O)NCCCCCCNC(=O)c1[nH]cnc1C(=O)Nc1ccccc1,.,/,69,.,.,/
CN1C(=O)NC(NC(=O)c2ccco2)(C(F)(F)F)C1=O (stereo not drawn),.,/,.,.,.,.
NNc1nc(-c2ccccc2Cl)c2cc(Br)ccc2n1,87,.,.,.,.,.
COc1cc(/C=C2\CCC/C(=C\c3ccc(O)c(OC)c3)C2=O)ccc1O,.,.,85,.,.,.
Cc1noc(C)c1NC(=O)Nc1ccc2c(c1)C(=O)N([C@H](C)CO)C[C@@H](C)[C@@H](CN(C)C(=O)NC1CCCCC1)OCCCC[C@@H](C)O2,/,.,/,/,/,/
CC(NC(=O)OCc1ccccc1)C(=O)Oc1cc2oc(=O)cc(-c3ccccc3)c2cc1Cl (stereo not drawn),.,.,71,.,.,.
SMILES,TROY signal inh,LGR2 antag,TWEAK-Fn14 inh,LMP1 NFkB inh,aDG glyco act,HSP90 inh
COc1ccc(C(=O)Oc2cccc(Nc3ncnc4ccccc34)c2)cc1OC,54,.,82,.,.,.
COc1ccc2c3c([nH]c2c1)[C@H](CO)N(Cc1ccc(Cl)cc1)CC31CN(Cc2nccs2)C1,/,.,/,/,/,/
COc1ccc(S(=O)(=O)N2CCN(CC(=O)Nc3cccc(OC)c3)CC2)cc1,.,.,.,56.0,.,.
Cc1ccccc1-c1nc2cc(N)ccc2o1,.,.,.,.,.,.
O=C(O)c1ccc(CSc2nc3ccccc3[nH]2)cc1,.,.,.,.,.,.
O=C(CNC(=O)OCc1ccccc1)NCC(=O)NC(Cc1c[nH]c2ccccc12)C(=O)O (stereo not drawn),51,.,.,/,.,/
CC(C)C[C@H]1CNC(=S)N1C[C@H]1CCCN1C[C@H](Cc1ccc(O)cc1)N1C[C@H](Cc2ccc(O)cc2)N(CC2CCCCCC2)C1=S,.,.,60,/,.,/
Cc1ccc(S(=O)(=O)N[C@@H]2CC[C@H](CC(=O)NCc3ccc(Cl)c(Cl)c3)O[C@@H]2CO)cc1,/,.,/,/,/,/
CO[C@H]1CC[C@H]2CCOc3ccc(C#N)cc3C(=O)N(C)C[C@@H](OC)[C@@H](C)C(=O)N(C)C[C@H]1O2,/,.,/,/,/,/
O=C(Nc1ccncc1)c1cncc(Br)c1,.,/,.,.,.,.
CC(=O)N1c2ccc(S(=O)(=O)N3CCC(C(=O)Nc4cccc(C)n4)CC3)cc2CC1C (stereo not drawn),.,.,.,.,.,.
COc1ccc(Nc2oc(COc3cccc(C)c3)nc2C#N)cc1,.,/,67.5,.,.,.
CN(C)CC#Cc1ccc([C@@H]2[C@@H](CO)N3CCCCN(C(=O)NC4CCCC4)C[C@@H]23)cc1,/,.,/,/,/,/
CC(C)CC#Cc1ccc2c(c1)O[C@@H](CN(C)Cc1ccncc1)[C@H](C)CN([C@H](C)CO)S2(=O)=O,/,.,/,/,/,/
COCC(=O)N1CC2(CN(C(=O)c3ccccn3)C2)c2c(n(C)c3cc(OC)ccc23)[C@H]1CO,/,.,/,/,/,/
CN(c1ccc(C(=O)NCc2cccnc2)cc1)S(C)(=O)=O,.,/,.,.,.,.
Cc1ccc2c(Cl)c(C(=O)Nc3cccnc3)sc2c1,.,.,58,.,.,.
CCCCC(=O)Nc1ccc(NC(=O)c2ccccc2[N+](=O)[O-])cc1OC,.,.,.,.,.,.
O=C(COc1ccc(C(=O)c2ccc(F)cc2)cc1)Nc1cccc(S(=O)(=O)N2CCOCC2)c1,54.4,.,57.2,.,.,/
COCC(=O)Nc1ccc2c(c1)OC[C@@H](C)N(C(=O)Nc1ccccc1F)C[C@@H](C)[C@H](OC)CN(C)C2=O,/,.,/,/,/,/
O=C(Cc1ccc(-n2c(=O)c3sccc3n(CC(=O)Nc3ccccc3F)c2=O)cc1)NCc1ccco1,.,.,.,69,.,.
O=C(CCN1C(=O)NC2(CCCC2)C1=O)Nc1ccc(-c2nc3ccccc3s2)cc1,.,.,60,.,.,/
CC(=O)c1ccc(S(=O)(=O)Nc2cccc(-c3ccc4nncn4n3)c2)cc1,.,.,.,58,.,.
Cc1noc2ncnc(Sc3ccccc3Cl)c12,54,.,.,.,.,.
Cc1ccc2oc(-c3cccc(NC(=O)C4CCCO4)c3)nc2c1 (stereo not drawn),.,/,.,.,.,.
Cc1cccc(C(=O)OCC(=O)Nc2c(C)nn(-c3ccccc3)c2C)c1O,.,.,.,.,.,/
CC(=O)Oc1ccc(C(=O)Nc2ccc(S(=O)(=O)NCC3CCCO3)cc2)cc1 (stereo not drawn),50.5,.,.,.,.,.
COc1cc2cncc(Cc3ccc(Cl)cc3)c2cc1OC,58,/,75,.,.,/
COc1ccc(OC)c2c1sc(=NC(=O)c1ccco1)n2C,.,.,.,52.8,.,.
